Measurements reported in PubChem BioAssay (Tox21).
Values joined by “and” are separate entries in the source; they are usually repeats but may differ in a detail not shown here. Equal values may be shown once. Results filed as inconclusive are left out. The source holds several records for some structures; these can differ, active in one and inactive in another. Active and inactive are the calls of the source. Calls come from the whole dose curve; as a rule, active = well fitted curve in the direction sought with a large enough effect in the repeat runs; inconclusive = weak or mixed curves; inactive = no such curve, though single readings can be large; an effect the other way counts as inactive or inconclusive.

Assays:
[1] = qHTS RealTime-Glo MT Cell Viability Assay in HepG2 cells - 40 hour (AID 1224870); note: nearly all actives have a fitted effect of over 50% in size; note: potency is the fitted concentration of half-maximal effect
Summary of the method: (§1)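 HepG2 cells (600/well) mixed with RealTime-Glo MT reagent, settled 5 h at 37 C/5% CO2 before compound addition. Nonlytic NanoLuc luminescence from viable-cell prosubstrate reduction read repeatedly during 40 h treatment at 37 C.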

[2] = A CellTox Green Cytotoxicity Assay to monitor cytotoxicity in HEK293 cells - 40 hour (AID 1224871); note: nearly all actives have a fitted effect of over 45% in size; note: potency is the fitted concentration of half-maximal effect
Summary of the method: (§2)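 Real-time, in one plate: 600 HEK293 cells/well with dead-cell DNA dye, pinned compound after 5 h, 37 C incubation over 40 h; viable cells give no appreciable fluorescence.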

[3] = qHTS RealTime-Glo MT Cell Viability Assay in HEK293 cells - 16 hour (AID 1224872); note: nearly all actives have a fitted effect of over 50% in size; note: potency is the fitted concentration of half-maximal effect
Summary of the method: (§3)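 Assay medium contained NanoLuc luciferase plus cell-permeant prosubstrate, added with HEK293 cells at 600 cells/well. After 5 h at 37 C/5% CO2 compounds were added; plates stayed at 37 C for 40 h with serial luminescence reads.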

[4] = qHTS RealTime-Glo MT Cell Viability Assay in HepG2 cells - 8 hour (AID 1224873); note: nearly all actives have a fitted effect of over 55% in size; note: potency is the fitted concentration of half-maximal effect
Summary of the method: as §1

[5] = qHTS RealTime-Glo MT Cell Viability Assay in HEK293 cells - 40 hour (AID 1224874); details: RealTime-Glo luminescence; max response: stronger effect = lower value; note: nearly all actives have a fitted effect of over 50% in size; note: potency is the fitted concentration of half-maximal effect
Summary of the method: (§4)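 Kinetic, non-lysing viability readout. Seed HEK293 (600/well) with reagent, incubate 5 h at 37 C/5% CO2, pin 23 nL compound in DMSO, incubate at 37 C, read luminescence at 0, 8, 16, 24, 32, 40 h.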

[6] = A CellTox Green Cytotoxicity Assay to monitor cytotoxicity in HEK293 cells - 24 hour (AID 1224875); note: nearly all actives have a fitted effect of over 45% in size; note: potency is the fitted concentration of half-maximal effect
Summary of the method: as §2

[7] = A CellTox Green Cytotoxicity Assay to monitor cytotoxicity in HepG2 cells - 16 hour (AID 1224876); note: nearly all actives have a fitted effect of over 45% in size; note: potency is the fitted concentration of half-maximal effect
Summary of the method: (§5)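 Cytotoxicity was tracked as dead-cell DNA fluorescence in HepG2 cells treated with test compounds at 37 C; each time-point value comes from one kinetic series spanning 0, 8, 16, 24, 32 and 40 h.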

[8] = qHTS RealTime-Glo MT Cell Viability Assay in HepG2 cells - 32 hour (AID 1224877); note: nearly all actives have a fitted effect of over 55% in size; note: potency is the fitted concentration of half-maximal effect
Summary of the method: (§6)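 qHTS, HepG2, 600 cells/well, RealTime-Glo (NanoLuc + prosubstrate) added with cells; 5 h preincubation; DMSO compound addition; 37 C; luminescence at 0/8/16/24/32/40 h.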

[9] = A CellTox Green Cytotoxicity Assay to monitor cytotoxicity in HepG2 cells - 24 hour (AID 1224878); note: nearly all actives have a fitted effect of over 45% in size; note: potency is the fitted concentration of half-maximal effect
Summary of the method: as §5

[10] = A CellTox Green Cytotoxicity Assay to monitor cytotoxicity in HepG2 cells - 40 hour (AID 1224879); note: nearly all actives have a fitted effect of over 40% in size; note: potency is the fitted concentration of half-maximal effect
Summary of the method: as §5

[11] = qHTS RealTime-Glo MT Cell Viability Assay in HEK293 cells - 0 hour (AID 1224880)
Summary of the method: as §4

[12] = A CellTox Green Cytotoxicity Assay to monitor cytotoxicity in HEK293 cells - 32 hour (AID 1224881); note: nearly all actives have a fitted effect of over 40% in size; note: potency is the fitted concentration of half-maximal effect
Summary of the method: as §2

[13] = A CellTox Green Cytotoxicity Assay to monitor cytotoxicity in HepG2 cells - 0 hour (AID 1224882); note: nearly all actives have a fitted effect of over 35% in size
Summary of the method: as §5

[14] = A CellTox Green Cytotoxicity Assay to monitor cytotoxicity in HepG2 cells - 32 hour (AID 1224883); note: nearly all actives have a fitted effect of over 50% in size; note: potency is the fitted concentration of half-maximal effect
Summary of the method: as §5

[15] = A CellTox Green Cytotoxicity Assay to monitor cytotoxicity in HEK293 cells - 8 hour (AID 1224884); note: nearly all actives have a fitted effect of over 35% in size
Summary of the method: as §2

[16] = qHTS RealTime-Glo MT Cell Viability Assay in HepG2 cells - 16 hour (AID 1224885); note: nearly all actives have a fitted effect of over 50% in size; note: potency is the fitted concentration of half-maximal effect
Summary of the method: as §6

[17] = qHTS RealTime-Glo MT Cell Viability Assay in HEK293 cells - 24 hour (AID 1224886); note: nearly all actives have a fitted effect of over 50% in size; note: potency is the fitted concentration of half-maximal effect
Summary of the method: as §3

[18] = qHTS RealTime-Glo MT Cell Viability Assay in HEK293 cells - 8 hour (AID 1224887); note: nearly all actives have a fitted effect of over 50% in size; note: potency is the fitted concentration of half-maximal effect
Summary of the method: as §4

[19] = A CellTox Green Cytotoxicity Assay to monitor cytotoxicity in HEK293 cells - 16 hour (AID 1224888); note: nearly all actives have a fitted effect of over 35% in size
Summary of the method: as §2

[20] = qHTS RealTime-Glo MT Cell Viability Assay in HepG2 cells - 0 hour (AID 1224889); note: nearly all actives have a fitted effect of over 50% in size
Summary of the method: as §6
% is set by controls: 0 for no effect and ±100 for the full control effect.

C=CCc1ccc2c(c1)OCO2
inactive: Potency [1] | Potency [2] | Potency [3] | Potency [4] | max response [5] 13.1% and 2.61% | Potency [6] | Potency [7] | Potency [8] | Potency [9] | Potency [10] | Potency [11] | Potency [12] | Potency [13] | Potency [14] | Potency [15] | Potency [16] | Potency [17] | Potency [18] | Potency [19] | Potency [20]

CCCCN(CCCC)N=O
inactive: Potency [1] | Potency [2] | Potency [3] | Potency [4] | max response [5] -0.0622% and 14.1% | Potency [6] | Potency [7] | Potency [8] | Potency [9] | Potency [10] | Potency [11] | Potency [12] | Potency [13] | Potency [14] | Potency [15] | Potency [16] | Potency [17] | Potency [18] | Potency [19] | Potency [20]

CC(C)NC(C)C
inactive: Potency [1] | Potency [2] | Potency [3] | Potency [4] | max response [5] 17.8% and 3.33% | Potency [6] | Potency [7] | Potency [8] | Potency [9] | Potency [10] | Potency [11] | Potency [12] | Potency [13] | Potency [14] | Potency [15] | Potency [16] | Potency [17] | Potency [18] | Potency [19] | Potency [20]

C=C(C)[C@H]1Cc2c(ccc3c2O[C@@H]2COc4cc(OC)c(OC)cc4[C@@H]2C3=O)O1
inactive: Potency [2] | Potency [6] | Potency [7] | Potency [11] | Potency [12] | Potency [13] | Potency [15] | Potency [19] | Potency [20]
24.5 µM (active) and inactive: Potency [4]
active: Potency [1] 44.2 µM and 27.5 µM | Potency [3] 88.2 nM and 15.5 nM and 107 nM | Potency [5] 55.7 nM and 11 nM and 47.7 nM | Potency [8] 44.2 µM and 27.5 µM | Potency [9] 49.6 µM and 38.9 µM | Potency [10] 24.9 µM and 24.5 µM | Potency [14] 27.9 µM and 24.5 µM | Potency [16] 31.3 µM and 27.5 µM | Potency [17] 62.5 nM and 12.3 nM and 47.7 nM | Potency [18] 249 nM and 219 nM and 60.1 nM

Nc1cccnc1
inactive: Potency [1] | Potency [2] | Potency [3] | Potency [4] | max response [5] 2.11% and -8.29% | Potency [6] | Potency [7] | Potency [8] | Potency [9] | Potency [10] | Potency [11] | Potency [12] | Potency [13] | Potency [14] | Potency [15] | Potency [16] | Potency [17] | Potency [18] | Potency [19] | Potency [20]

CCCCC(CC)COC(=O)c1ccc(C(=O)OCC(CC)CCCC)c(C(=O)OCC(CC)CCCC)c1 (stereo not drawn)
inactive: Potency [1] | Potency [2] | Potency [3] | Potency [4] | max response [5] 0.196% and 3.66% | Potency [6] | Potency [7] | Potency [8] | Potency [9] | Potency [10] | Potency [11] | Potency [12] | Potency [13] | Potency [14] | Potency [15] | Potency [16] | Potency [17] | Potency [18] | Potency [19] | Potency [20]

Oc1cc(Cl)c(Cl)cc1Cl
inactive: Potency [1] | Potency [2] | Potency [3] | Potency [4] | max response [5] -18.2% and -12.4% | Potency [6] | Potency [7] | Potency [8] | Potency [9] | Potency [10] | Potency [11] | Potency [12] | Potency [13] | Potency [14] | Potency [15] | Potency [16] | Potency [17] | Potency [19] | Potency [20]

Oc1cc(Cl)ccc1Cl
inactive: Potency [1] | Potency [2] | Potency [3] | Potency [4] | max response [5] -8.7% and -0.256% | Potency [6] | Potency [7] | Potency [8] | Potency [9] | Potency [10] | Potency [11] | Potency [12] | Potency [13] | Potency [14] | Potency [15] | Potency [16] | Potency [17] | Potency [18] | Potency [19] | Potency [20]

CCC(C)(C)c1ccc(O)cc1
active: Potency [2] 49.5 µM and 43.6 µM | Potency [6] 49.5 µM and 49 µM | Potency [7] 44.1 µM and 43.6 µM | Potency [9] 49.5 µM and 43.6 µM and 23.9 µM | Potency [10] 44.1 µM and 38.9 µM and 21.3 µM | Potency [12] 49.5 µM and 43.6 µM | Potency [14] 44.1 µM and 38.9 µM and 21.3 µM
inactive: Potency [1] | Potency [3] | Potency [4] | max response [5] -5.76% and -0.143% | Potency [8] | Potency [11] | Potency [13] | Potency [15] | Potency [16] | Potency [17] | Potency [18] | Potency [20]

COP(=S)(OC)Oc1ccc([N+](=O)[O-])cc1
inactive: Potency [1] | Potency [2] | Potency [3] | Potency [4] | max response [5] -19% and -8.77% | Potency [6] | Potency [7] | Potency [8] | Potency [9] | Potency [10] | Potency [11] | Potency [12] | Potency [13] | Potency [14] | Potency [15] | Potency [16] | Potency [17] | Potency [18] | Potency [19] | Potency [20]

COc1ccc(C=O)cc1
inactive: Potency [1] | Potency [2] | Potency [3] | Potency [4] | max response [5] 7.64% and 1.9% | Potency [6] | Potency [7] | Potency [8] | Potency [9] | Potency [10] | Potency [11] | Potency [12] | Potency [13] | Potency [14] | Potency [15] | Potency [16] | Potency [17] | Potency [18] | Potency [19] | Potency [20]
